Data from PubChem BioAssay.
The source made the active and inactive calls.

Legend:
[1] = tested on: PRMT1 (protein arginine N-methyltransferase 1); experiment: PRMT1 binders on small-molecule microarrays, primary screen, biochemical, small-molecule microarray, 635 nm fluorescence (AID 1088); settings: small-molecule microarray binding, higher = more signal;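 further: binding of Prmt1 protein to compounds spotted on small-molecule microarray slides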
[2] = yeast growth modulation, basal conditions, primary screen, YJM789 clinical isolate, OD600, 24 h (AID 1089);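 further: growth of clinical yeast isolate S. cerevisiae YJM 789 seeded 1000 cells per well; test concentration not given here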; settings: S. cerevisiae YJM789 growth, higher = more signal, called active from +8 up or from −8 down
[3] = fission yeast growth modulation, primary screen, strain 972, OD600, 24 h, no modulator (AID 1090);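 further: basal condition with compound alone and no growth modifier present; test concentration not given here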; settings: S. pombe 972 growth, higher = more signal, called active from +8 up or from −8 down
[4] = S. cerevisiae growth modulation with rapamycin, primary screen, strain BY4716, OD600, 96 h (AID 1091); settings: higher = more signal, called active from +8 up or from −8 down; further: test concentration not given here
[5] = target: Torsin-1A-interacting protein 2 (Homo sapiens) (UniProt Q8NFQ8); experiment: LULL1 binders on small-molecule microarray, primary screen, cell lysate, human LULL1 lysate, 635/667 nm fluorescence (AID 1092); settings: hLULL1 lysate binding, 635 nm fluorescence, higher = more signal;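 further: probe is lysate of COS7 cells overexpressing human LULL1; score merges per-feature 667 nm fluorescence with signal-to-noise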
Chain of Torsin-1A-interacting protein 2 (Homo sapiens) (Q8NFQ8 whole entry, looked up): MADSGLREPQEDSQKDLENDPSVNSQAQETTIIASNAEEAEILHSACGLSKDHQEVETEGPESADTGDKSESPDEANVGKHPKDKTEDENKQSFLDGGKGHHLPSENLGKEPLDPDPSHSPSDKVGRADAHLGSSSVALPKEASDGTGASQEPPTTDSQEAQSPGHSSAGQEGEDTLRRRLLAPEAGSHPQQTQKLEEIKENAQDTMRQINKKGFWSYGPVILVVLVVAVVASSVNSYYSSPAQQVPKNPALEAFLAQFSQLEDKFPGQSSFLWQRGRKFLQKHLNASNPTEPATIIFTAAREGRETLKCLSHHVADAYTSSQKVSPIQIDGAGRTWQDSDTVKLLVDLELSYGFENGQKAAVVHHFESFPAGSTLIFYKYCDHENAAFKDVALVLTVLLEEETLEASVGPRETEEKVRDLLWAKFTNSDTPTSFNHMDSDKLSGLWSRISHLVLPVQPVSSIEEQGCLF

[6] = E. coli growth modulation, two-sided OD650, primary screen, E. coli filamentation project, strain DRC41, 24 h (AID 1093); settings: OD650, 24 h, higher = more signal, called active from +8 up or from −8 down;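 further: MC1000 strain lacking acrAB efflux and sulA so SOS filamentation is blocked; test concentration not given here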
[7] = small-molecule microarray binders of probe aLefty2, primary screen, biochemical, biotinylated probe, 635/667 nm fluorescence (AID 1094); settings: higher = more signal;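 further: score merges spot fluorescence near 667 nm with spot signal-to-noise ratio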
[8] = tested on: Noggin (protein binding on small-molecule microarray); experiment: Noggin binders on small-molecule microarray, primary screen, biochemical, 635/667 nm fluorescence (AID 1095); settings: 635 nm fluorescence, higher = more signal;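 further: score merges 667 nm feature fluorescence with signal to noise over triplicate slides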
[9] = target: Neurogenic locus notch homolog protein 3 (Homo sapiens) (UniProt Q9UM47); experiment: NOTCH3 binders on small-molecule microarray, primary screen, biochemical, 635/667 nm fluorescence (AID 1096); settings: NOTCH3 binding, 635 nm fluorescence, higher = more signal
Chain of Neurogenic locus notch homolog protein 3 (Homo sapiens) (Q9UM47 whole entry, looked up): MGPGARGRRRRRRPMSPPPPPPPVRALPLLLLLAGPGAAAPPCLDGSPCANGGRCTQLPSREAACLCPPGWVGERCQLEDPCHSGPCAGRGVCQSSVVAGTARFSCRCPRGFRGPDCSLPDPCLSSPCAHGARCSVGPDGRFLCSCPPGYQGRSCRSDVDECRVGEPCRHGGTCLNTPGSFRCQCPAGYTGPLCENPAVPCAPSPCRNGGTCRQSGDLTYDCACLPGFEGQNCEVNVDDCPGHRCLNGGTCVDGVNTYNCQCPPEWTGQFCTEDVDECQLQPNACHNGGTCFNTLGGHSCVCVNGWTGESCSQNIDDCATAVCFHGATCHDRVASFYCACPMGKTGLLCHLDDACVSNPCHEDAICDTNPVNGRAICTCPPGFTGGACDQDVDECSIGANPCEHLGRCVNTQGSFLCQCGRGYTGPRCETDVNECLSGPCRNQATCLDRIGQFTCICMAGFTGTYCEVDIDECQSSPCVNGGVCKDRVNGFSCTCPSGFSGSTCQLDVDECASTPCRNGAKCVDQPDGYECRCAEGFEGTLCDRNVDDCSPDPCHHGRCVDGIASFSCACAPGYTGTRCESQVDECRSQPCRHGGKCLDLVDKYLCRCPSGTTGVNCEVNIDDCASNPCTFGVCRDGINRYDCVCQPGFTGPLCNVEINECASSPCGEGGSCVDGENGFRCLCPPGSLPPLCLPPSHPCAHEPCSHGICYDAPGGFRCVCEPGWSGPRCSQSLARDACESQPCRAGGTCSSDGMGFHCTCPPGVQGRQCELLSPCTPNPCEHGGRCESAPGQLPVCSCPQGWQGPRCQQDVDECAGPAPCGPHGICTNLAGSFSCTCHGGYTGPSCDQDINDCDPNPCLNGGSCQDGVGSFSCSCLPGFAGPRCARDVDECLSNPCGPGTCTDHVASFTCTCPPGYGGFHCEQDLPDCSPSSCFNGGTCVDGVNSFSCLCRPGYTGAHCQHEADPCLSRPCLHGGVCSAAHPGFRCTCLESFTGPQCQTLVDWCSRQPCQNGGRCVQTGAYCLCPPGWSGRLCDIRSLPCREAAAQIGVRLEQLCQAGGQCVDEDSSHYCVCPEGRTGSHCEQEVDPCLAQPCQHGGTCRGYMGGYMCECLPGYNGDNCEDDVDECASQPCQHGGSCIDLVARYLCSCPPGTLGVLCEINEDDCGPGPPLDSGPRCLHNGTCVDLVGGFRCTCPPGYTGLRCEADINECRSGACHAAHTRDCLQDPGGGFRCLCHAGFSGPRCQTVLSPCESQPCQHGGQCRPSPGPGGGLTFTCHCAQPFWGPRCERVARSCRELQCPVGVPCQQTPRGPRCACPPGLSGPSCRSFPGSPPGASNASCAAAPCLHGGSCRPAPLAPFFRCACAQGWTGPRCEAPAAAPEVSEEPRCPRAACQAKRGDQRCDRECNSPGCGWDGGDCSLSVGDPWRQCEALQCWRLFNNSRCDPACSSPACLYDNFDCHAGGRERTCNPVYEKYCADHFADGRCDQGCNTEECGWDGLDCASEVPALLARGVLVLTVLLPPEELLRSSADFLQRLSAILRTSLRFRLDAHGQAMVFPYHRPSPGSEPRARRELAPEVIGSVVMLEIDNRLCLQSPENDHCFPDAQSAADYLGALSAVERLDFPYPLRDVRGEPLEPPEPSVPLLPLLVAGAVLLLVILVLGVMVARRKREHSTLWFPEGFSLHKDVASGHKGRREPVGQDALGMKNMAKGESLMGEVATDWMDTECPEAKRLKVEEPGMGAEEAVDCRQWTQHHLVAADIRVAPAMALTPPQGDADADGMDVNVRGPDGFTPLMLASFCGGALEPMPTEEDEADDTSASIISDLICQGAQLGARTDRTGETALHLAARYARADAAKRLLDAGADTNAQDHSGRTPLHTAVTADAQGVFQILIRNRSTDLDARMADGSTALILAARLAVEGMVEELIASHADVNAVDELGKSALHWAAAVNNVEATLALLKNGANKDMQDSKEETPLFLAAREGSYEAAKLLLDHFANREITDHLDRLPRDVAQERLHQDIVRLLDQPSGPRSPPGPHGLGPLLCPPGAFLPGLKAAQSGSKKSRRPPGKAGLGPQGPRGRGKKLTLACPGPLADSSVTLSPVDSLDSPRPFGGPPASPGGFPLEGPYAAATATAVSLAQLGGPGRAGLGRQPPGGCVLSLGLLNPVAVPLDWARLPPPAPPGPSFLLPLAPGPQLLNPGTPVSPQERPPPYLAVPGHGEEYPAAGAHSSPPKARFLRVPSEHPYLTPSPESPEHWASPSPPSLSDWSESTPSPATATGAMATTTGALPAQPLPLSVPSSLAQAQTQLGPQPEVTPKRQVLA

[10] = small-molecule microarray binders of probe aEGFR, primary screen, biochemical, biotinylated probe, 635/667 nm fluorescence (AID 1097); settings: higher = more signal;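 further: probe is a biotinylated anti-EGFR antibody binding compounds printed on slides; score combines fluorescence near 667 nm and signal to noise of each spot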

| Compound | composite z-score [1] | z-score [2] | z-score [3] | z-score [4] | composite z-score [5] | z-score [6] | composite z-score [7] | composite z-score [8] | composite z-score [9] | composite z-score [10] |
| --- | --- | --- | --- | --- | --- | --- | --- | --- | --- | --- |
| COCCOC(=O)N1C(=O)[C@@]2(c3cc(C#CCCO)ccc31)[C@H](c1ccc(O)cc1)N1[C@H](c3ccccc3)[C@H](c3ccccc3)OC(=O)[C@H]1[C@@H]2C(=O)N1CCCCCCC1 | 1.54 | 0.616 (inactive) | 0.948 (inactive) | 0.563 (inactive) | 2.86 | -0.16 (inactive) | 0.947 | 1.29 | 0.991 | 0.335 |
| COCCOC(=O)N1C(=O)[C@@]2(c3ccccc31)[C@H](C(=O)N1CCCCCCC1)[C@H]1C(=O)O[C@H](c3ccccc3)[C@H](c3ccccc3)N1[C@@H]2c1ccccc1OCCO | 1.53 | 0.749 (inactive) | 0.238 (inactive) | 5.75 (inactive) | 3.61 | -0.737 (inactive) | 1.67 | 0.785 | 1.06 | 1.03 |
| COC(=O)[C@@]1(Cc2ccc(OC)cc2)[C@H]2c3cc(C(=O)N(C)C)n(Cc4ccc(OC)c(OC)c4)c3C[C@H]2CN1C(=O)c1ccccc1 | 1.58 | 1.04 (inactive) | 2.35 (inactive) | 4.24 (inactive) | 3.65 | -0.841 (inactive) | 0.401 | -0.356 | 1.03 | 0.288 |
| COc1ccccc1CN1C(=O)c2ccccc2[C@](Cc2ccccc2I)(C(=O)NC2CC2)[C@@H]1c1ccc(CO)cc1 | 1.54 | -0.357 (inactive) | 0.642 (inactive) | 2.01 (inactive) | 3.3 | 0.199 (inactive) | -0.117 | 1.1 | 1.06 | -0.0897 |
| CN(C)CCCCCCNC(=O)[C@@H]1C[C@@H]2C(=O)N[C@@H](Cc3ccccc3)C(=O)N2[C@@H]1c1cccc(OCCO)c1 | 1.55 | -1.49 (inactive) | -1.07 (inactive) | -0.567 (inactive) | 2.67 | 0.698 (inactive) | 0.0498 | 1.05 | 1.13 | -0.0492 |
| COc1ccc(CCNC(=O)[C@@]2(C)c3ccccc3C(=O)N(Cc3ccccc3)[C@H]2c2ccc(CO)cc2)cc1 | 1.53 | -1.25 (inactive) | -1.1 (inactive) | -0.648 (inactive) | 3.05 | -0.0282 (inactive) | 0.166 | 1.33 | 1.07 | 0.0192 |
| Cc1ccc(S[C@]2(C(=O)NCCCN(C)C)CC(=O)N(C(C)C)[C@@H]2c2ccc(CO)cc2I)cc1 | 1.05 | -1.25 (inactive) | -2.91 (inactive) | -1.13 (inactive) | 2.88 | 0.0601 (inactive) | -0.0654 | -0.521 | -0.0055 | -0.142 |
| O=C(CS)NCCCCCCNC(=O)[C@H]1C[C@H]2C(=O)N3CCC[C@H]3C(=O)N2[C@H]1c1ccc(O)cc1 | 1.42 | -0.637 (inactive) | 0.0932 (inactive) | 0.369 (inactive) | 2.22 | -0.506 (inactive) | -0.0845 | 1.21 | 0.905 | -0.208 |
| [N-]=[N+]=Nc1ccccc1C[C@]1(C(=O)N2CCCCC2)N=C(c2ccc(OCCCO)cc2)O[C@H]1c1ccccc1N=[N+]=[N-] | 1.56 | 0.0343 (inactive) | -10.4 (active) | 1.51 (inactive) | 3.48 | -0.204 (inactive) | 0.512 | 0.471 | 1.05 | 0.277 |
| Cc1ccc(N2C(=O)c3ccccc3[C@](C)(C(=O)NCCN3CCOCC3)[C@@H]2c2ccc(CO)cc2)nc1 | -0.405 | 0.0623 (inactive) | -0.822 (inactive) | -0.324 (inactive) | 1.04 | -1.4 (inactive) | 0.0216 | -1.02 | -1.74 | -0.312 |
| CC(C)OC(=O)C1=CCC(c2cccc(Cl)c2)O1 (stereo not given) | 0.559 | -3.2 (inactive) | -5.63 (inactive) | -1.11 (inactive) | 3.3 | 1.09 (inactive) | -0.245 | -0.523 | -0.129 | -0.306 |
| O[C@@H](Cc1ccccc1)[C@@H](/C=C/c1ccccc1)NCc1ccccc1Br | -0.995 | 0.0419 (inactive) | -11.4 (active) | -1.54 (inactive) | -0.557 | 0.908 (inactive) | 0.0372 | -1.34 | -0.707 | -0.348 |
| C=CCC(OC(C)=O)[C@@H]1[C@@H](N(Cc2ccc(-c3ccccc3)cc2)C(=O)c2ccc(C)cc2)c2cc(OCCCO)ccc2N1C(=O)c1ccc2ccccc2n1 (stereo not given in full) | -0.11 | -2.47 (inactive) | -0.772 (inactive) | -1.15 (inactive) | 0.209 | 1.95 (inactive) | 0.407 | -0.267 | -0.197 | -0.0836 |
| COC(=O)[C@@]1(Cc2ccc(F)cc2)[C@H]2c3cc(C(=O)N4CCCC4)n(Cc4ccc(Cl)c(C(F)(F)F)c4)c3C[C@H]2CN1C(=O)c1ccccc1 | 0.444 | 0.307 (inactive) | 2.12 (inactive) | 3.84 (inactive) | 3.26 | -0.482 (inactive) | 1.12 | -0.21 | 1.07 | 0.915 |
| CCOC1=C2C(c3ccc(C)cc3)N(S(=O)(=O)c3ccc(C)cc3)CC2n2c(=O)n(-c3ccccc3)c(=O)n2C1 (stereo not given) | 1.41 | -0.281 (inactive) | 0.401 (inactive) | 1.73 (inactive) | 2.89 | -0.278 (inactive) | 0.152 | 0.351 | 1.08 | 0.0201 |
| CC(C)C[C@@H]1NC(=O)[C@@H]2C[C@H](C(=O)NCCCCN(C)C)[C@H](c3ccc(O)cc3)N2C1=O | 0.577 | -0.145 (inactive) | 1.36 (inactive) | -0.367 (inactive) | 0.218 | -0.0929 (inactive) | 0.0566 | 0.118 | -0.531 | -0.218 |
| COc1ccc(C#Cc2ccc3c(c2)[C@]2(C(=O)N3)[C@H](c3ccc(OCCO)cc3)N3[C@H](c4ccccc4)[C@H](c4ccccc4)OC(=O)[C@H]3[C@@H]2C(=O)Nc2nc3ccccc3s2)cc1 | 1.54 | 2 (inactive) | 0.831 (inactive) | 1.44 (inactive) | 3.02 | 2.4 (inactive) | 0.135 | 0.57 | 1.12 | 0.238 |
| C=CC[C@@]1(C(=O)NCCN2CCOCC2)N=C(c2ccc(OCCCO)cc2)O[C@@H]1c1ccccc1CN=[N+]=[N-] | 1.56 | -1.46 (inactive) | -1.18 (inactive) | -0.548 (inactive) | 3.02 | 0.0499 (inactive) | 0.149 | -0.0392 | 0.19 | -0.0735 |
| OCCCc1cc[n+](Cc2cccc(OC(F)(F)F)c2)cc1 | 1.54 | -0.747 (inactive) | -3.01 (inactive) | 0.71 (inactive) | 3.24 | -1.65 (inactive) | 0.2 | 0.962 | 1.04 | -0.0084 |
| CCOC(=O)C1=CC[C@@H](c2ccccc2)N(S(=O)(=O)c2ccc(C)cc2)[C@H]1c1ccc(C#N)cc1 | 0.852 | -0.624 (inactive) | 0.553 (inactive) | 1.18 (inactive) | 2.73 | -0.883 (inactive) | 0.0163 | -0.232 | 1.11 | 0.136 |
| CC(C)(C)OC(=O)CC[C@@]1(C(=O)N2CCOCC2)N=C(c2ccc(OCCCO)cc2)O[C@@H]1c1ccccc1N=[N+]=[N-] | 1.53 | 0.501 (inactive) | -0.165 (inactive) | 0.404 (inactive) | 3.67 | 1.29 (inactive) | 0.0769 | 0.952 | 1.06 | 0.127 |
| COC(=O)[C@@]1(Cc2ccc(F)cc2)[C@H]2c3cc(C(=O)N(C)C)n(CCCNc4ccc(C(F)(F)F)cc4Cl)c3C[C@H]2CN1C(=O)c1ccccc1 | 1.41 | 0.406 (inactive) | 1.06 (inactive) | 5.11 (inactive) | 3.36 | -1.3 (inactive) | 0.555 | 0.282 | 1.02 | 0.361 |
| CCCCN1CC=CC23O[C@@H]4/C=C\CCCOC(=O)C4[C@H]2C(=O)N(C(C)CO)[C@@H]3C1=O (stereo not given in full) | -0.376 | -0.0849 (inactive) | -0.958 (inactive) | -0.417 (inactive) | -0.0431 | 0.315 (inactive) | -0.282 | 0.16 | -0.0087 | -0.233 |
| COCCOC(=O)N1C(=O)[C@@]2(c3cc(C#Cc4ccc(OC)cc4)ccc31)[C@H](c1ccc(O)cc1)N1[C@H](c3ccccc3)[C@H](c3ccccc3)OC(=O)[C@H]1[C@@H]2C(=O)N1CCN(c2ncccn2)CC1 | 1.52 | 1.56 (inactive) | 1.16 (inactive) | 2.83 (inactive) | 2.44 | 1.15 (inactive) | 0.047 | 0.52 | 0.258 | 0.0746 |
| COCC1C2CC[C@H]3C(OCc4ccc(F)cc4C(F)(F)F)OC[C@]4(C)[C@H]3C2=C(CN4C(=O)OC(C)(C)C)[C@H](C)C1COC (stereo not given in full) | 0.61 | -0.886 (inactive) | 1.04 (inactive) | -0.2 (inactive) | 3.48 | -1.02 (inactive) | 0.522 | -0.761 | 0.96 | 0.0598 |
| C=C(CCCC)C(=O)CC[C@H](OC(=O)c1ccccc1-c1ccccc1C(=O)O)c1ccc(CO)o1 | 1.55 | -0.521 (inactive) | 0.162 (inactive) | 0.437 (inactive) | 1.99 | 0.251 (inactive) | -0.132 | 1.35 | 1.06 | -0.065 |
| O=C1[C@H]2C=C(Br)[C@H](C[C@@H]2OCCOCCO)[C@@]12CO2 | -0.223 | 0.85 (inactive) | 0.397 (inactive) | 1.19 (inactive) | 0.0385 | -0.922 (inactive) | -0.111 | 0.595 | 0.235 | 0.0974 |
| CCCC[C@H]1OB(O)C[C@H]2C1=C(C)Cn1c(=O)n(-c3ccccc3)c(=O)n12 | 0.414 | 0.585 (inactive) | 1.19 (inactive) | 0.261 (inactive) | 0.262 | -0.314 (inactive) | -0.119 | 0.688 | 0.37 | -0.113 |
| O=[N+]([O-])c1ccc(C[n+]2ccc(CCCO)cc2)o1 | 0.464 | 0.593 (inactive) | -12.9 (active) | -0.302 (inactive) | 2.46 | -2.76 (inactive) | 0.24 | 1.73 | 1.07 | 0.296 |
